# PubChem BioAssay (NCATS)
# Records with an inconclusive call do not appear. A call without a number means that no potency is given here. Active and inactive are the calls of the source. Unless noted, the call rests on the fitted dose curve; in most records, active means well fitted curve in the direction sought with a large enough effect; inconclusive means small, poorly fitted or top-dose-only effect, or another doubt; inactive means no such curve, though single readings can be large; an effect the other way counts as inactive or inconclusive.
# Tests used:
# [1] = molecular target: Peroxisome proliferator-activated receptor gamma (Homo sapiens) (UniProt P37231); test: qHTS assay for small molecule agonists of peroxisome proliferator-activated receptor gamma signaling (AID 588536; active means well fitted curve in the direction sought with a large enough effect in the signal ratio, with a control signal flat, not every such curve was filed as active; the % refers to the signal ratio)
# How it was run: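 Compound treatment: 16 h, 37 C, HEK293 GeneBLAzer cells. Detection: CCF4, 2 h RT. Values: Hill-fit EC50, efficacy as % of 2 uM rosiglitazone.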
# [2] = molecular target: Peroxisome proliferator-activated receptor gamma (Homo sapiens) (UniProt P37231); test: qHTS assay for small molecule antagonists of peroxisome proliferator-activated receptor gamma signaling (AID 588537; active means well fitted inhibition curve with a large enough effect in the signal ratio, with a control signal flat, not every such curve was filed as active; the % refers to the signal ratio;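 further: reporter cells co-stimulated with 50 nM rosiglitazone agonist during compound treatment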)
# How it was run: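 Read-out: CCF4 fluorescence (ex 405, em 460/530 nm) after 2 h at RT. Cells were HEK293 carrying a UAS-bla reporter and treated 16 h at 37 C with compound plus rosiglitazone (50 nM final). Normalized to rosiglitazone and DMSO.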
# [3] = molecular target: Vitamin D3 receptor (Homo sapiens) (UniProt P11473); test: qHTS assay for small molecule antagonists of vitamin D receptor signaling (AID 588541; calls by dose curve;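 further: receptor activated by calcitriol during compound treatment; series mostly up to about 77 µM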)
# How it was run: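 VDR-UAS-bla HEK293T cells in 2% charcoal-stripped FBS were stimulated with 1-alpha,25-dihydroxyvitamin D3 (3 nM final) plus compound for 16 h at 37 C. The beta-lactamase CCF4 readout was normalized to 50 nM agonist and DMSO, and Hill fits gave IC50.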
# [4] = molecular target: Vitamin D3 receptor (Homo sapiens) (UniProt P11473); test: qHTS assay for small molecule agonists of vitamin D receptor signaling (AID 588543; calls by dose curve)
# How it was run: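 qHTS in agonist mode: compound titrations stimulate a VDR-driven β-lactamase reporter in HEK293T cells over 16 h at 37 °C. Response normalized to 50 nM 1α,25-dihydroxyvitamin D3 = 100%, DMSO = 0%; Hill fitting gives EC50 and maximal response.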
# [5] = qHTS assay for small molecule agonists of retinoid X receptor alpha signaling (AID 588544); settings: HEK293T RXRa-UAS-bla, beta-lactamase reporter, 18 h; 530 nm emission
# [6] = molecular target: Thyroid hormone receptor beta (Homo sapiens) (UniProt P10828); test: qHTS assay for small molecule agonists of thyroid hormone receptor beta signaling (AID 588545; calls by dose curve)
# How it was run: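 HEK 293 TR-UAS-bla; agonist mode; 18 hrs, 37 C; CCF4, ex 405/em 460 and 530 nm; norm. T3 10 nM = 100%, DMSO = 0%; Hill fit → EC50, efficacy.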
# [7] = qHTS assay for small molecule antagonists of retinoid X receptor alpha signaling (AID 588546; active means well fitted inhibition curve with a large enough effect in the signal ratio, with a control signal flat, not every such curve was filed as active; the % refers to the signal ratio;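 further: cells stimulated with 9-cis-retinoic acid as agonist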); settings: HEK293T RXRa-UAS-bla, beta-lactamase ratio, antagonist mode; measured here: W530 green channel, cytotoxicity proxy
# How it was run: (§1)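 Beta-lactamase reporter inhibition, read as CCF4 fluorescence ratio (ex 405, em 460/530 nm) after 2 h at RT. HEK293T UAS-bla cells, 2500/well, were stimulated with 9-cis-RA at 500 or 100 nM final alongside test compound for 18 h at 37 C.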
# [8] = molecular target: Retinoic acid receptor RXR-alpha (Homo sapiens) (UniProt P19793); test: as above; settings: HEK293T RXRa-UAS-bla, beta-lactamase ratio, antagonist mode
# How it was run: as §1
# [9] = molecular target: Thyroid hormone receptor beta (Homo sapiens) (UniProt P10828); test: qHTS assay for small molecule antagonists of thyroid hormone receptor beta signaling (AID 588547; active means well fitted inhibition curve with a large enough effect in the signal ratio, with a control signal flat, not every such curve was filed as active; the % refers to the signal ratio;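 further: cells stimulated with 0.4 nM T3 agonist during compound exposure; series mostly up to about 77 µM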); settings: TR-UAS-bla HEK293, beta-lactamase ratio, antagonist mode, 18 h
# How it was run: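 TR-UAS-bla GripTite HEK293 cells in 2% charcoal/dextran FBS medium; compounds 0.59 nM to 92 uM with T3 at 0.4nM final, 18 h at 37 C. Beta-lactamase read by CCF4 fluorescence (460/530 nm); Hill fits gave IC50 and efficacy.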
# [10] = molecular target: Voltage-gated inwardly rectifying potassium channel KCNH2 (Homo sapiens) (UniProt Q12809); test: qHTS Assay for Small Molecule Inhibitors of the Human hERG Channel Activity (AID 588834);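 further: U2OS cells transduced with hERG by BacMam; top concentration of the series differs between compounds; lower thallium flux fluorescence means stronger hERG block; nearly all actives have a fitted effect of over 50% in size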
# How it was run: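 Cells were infected with hERG-BacMam virus for 4 hrs at room temperature, grown overnight, then seeded at 2000/well. After dye loading and roughly 10 min compound treatment, thallium influx was triggered and fluorescence recorded.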
# [11] = qHTS assay for small molecule activators of the p53 signaling pathway (AID 651743; active means well fitted activation curve with a large enough effect in the signal ratio, not every such curve was filed as active; the % refers to the signal ratio; further: series mostly up to about 92 µM); settings: HCT-116 p53RE-bla, beta-lactamase FRET ratio, 16 h; activation: stronger effect = higher value
# How it was run: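 Reporter: beta-lactamase driven by p53 response elements, stably integrated in HCT-116 cells. Cells seeded at 4,000/well, 5 h preincubation, compound (DMSO) 16 h at 37 C; B/G FRET substrate 2 h RT; fluorescence intensity read.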
# [12] = qHTS assay for small molecule disruptors of the mitochondrial membrane potential - 1 hr assay (AID 651754; calls by dose curve; further: nearly all actives have a fitted effect of over 35% in size)
# How it was run: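 In this qHTS format, a 1 hr compound treatment of HepG2 cells precedes Mito-MPS staining, and membrane potential is judged from aggregate (red) against monomer (green) fluorescence intensity.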
# [13] = qHTS assay for small molecule disruptors of the mitochondrial membrane potential - 5 hr assay (AID 651755; calls by dose curve; further: nearly all actives have a fitted effect of over 40% in size)
# How it was run: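 Read-out: ratiometric Mito-MPS fluorescence, green monomer (ex 490/em 535) vs red mitochondrial aggregate (ex 540/em 590). HepG2 cells treated 5 hr at 37C before 30 min dye loading.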
# [14] = molecular target: Tumor necrosis factor (Homo sapiens) (UniProt P01375); test: qHTS assay to identify small molecules that stimulate Tumor Necrosis Factor-alpha (TNF-alpha) secretion (AID 651757; active means well fitted curve in the direction sought with a large enough effect in the signal ratio; the % refers to the signal ratio)
# How it was run: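 Using 3000 THP-1 cells per well, compounds and controls were applied for 17 hrs at 37 C. Detection followed with two labeled anti-TNF-alpha antibodies (cryptate donor, XL665 acceptor) for 3 hr at room temperature, measured by TR-FRET.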
# [15] = qHTS assay for environmental chemicals that activate the Aryl hydrocarbon Receptor (AhR) signaling pathway (AID 651777); settings: 1A2-DRE human hepatoma cells, luciferase, 24 h; activation: stronger effect = higher value; further: nearly all actives have a fitted effect of over 15% in size
# How it was run: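 Luminescence (One-Glo, 30 min, room temperature) reports AhR-driven luciferase in stably transfected human hepatoma cells bearing DRE and CYP1A2 promoter. Cells (1,200/well) were treated with compound for 24 hr at 37 C in qHTS format.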
# [16] = molecular target: Peroxisome proliferator-activated receptor alpha (Homo sapiens) (UniProt Q07869); test: qHTS assay for small molecule agonists of the peroxisome proliferator-activated receptor alpha (PPARalpha) signaling pathway (AID 651778); settings: PathHunter PPARalpha complementation, chemiluminescence, 6 h; max response: stronger effect = higher value
# How it was run: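 Enzyme-fragment complementation assay in which ligand-bound PPARalpha translocates and forms an active enzyme that generates chemiluminescence. Cells were plated overnight, exposed to compound for 6 hr at 37 C, and then given detection reagent for 60 min at room temperature.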
# [17] = molecular target: Nuclear receptor ROR-gamma (Homo sapiens) (UniProt P51449); test: qHTS assay for small molecule antagonists of the retinoid-related orphan receptor gamma (ROR-gamma) signaling pathway (AID 651802);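 further: CHO cells with doxycycline-induced ROR-gamma expression; luciferase reporter luminescence driven by ROR response element; series mostly up to about 92 µM; nearly all actives have a fitted effect of over 60% in size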
# How it was run: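 Doxycycline-induced reporter activity in engineered CHO cells (TET-inducible ROR, RORE-LUC) was measured by luminescence after 16hr compound exposure at 37C.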
# [18] = qHTS assay for small molecule agonists of the antioxidant response element (ARE) signaling pathway measured by Nrf2-dependant transcriptional activity (AID 720636; active means well fitted curve in the direction sought with a large enough effect in the repeat runs; an effect the other way counts as inactive or inconclusive)
# How it was run: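 Nrf2-dependent transcription read as ONE-Glo luciferase signal from ARE-luc HepG2 reporter cells after 16 hr compound treatment at 37 C, 5% CO2, in assay medium with 1% dialyzed FBS.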
# [19] = qHTS assay for small molecule antagonists of the retinoid-related orphan receptor gamma (ROR-gamma) signaling pathway - cell viability counter screen (AID 720652; active means well fitted curve in the direction sought with a large enough effect in the repeat runs; an effect the other way counts as inactive or inconclusive;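 further: CHO reporter cells with doxycycline-induced ROR-gamma expression; series mostly up to about 92 µM; compound exposure lasted 16 hr before ATP read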)
# How it was run: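 ATP-based viability readout in the ROR-gamma reporter CHO cells after 16 hr compound exposure under doxycycline induction.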
# [20] = qHTS assay for cell viability of HEK293 cells (AID 743288); settings: ATP luminescence (CellTiter-Glo), 18 h; max response: stronger effect = lower value; further: nearly all actives have a fitted effect of over 50% in size
# How it was run: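 Quantitative high-throughput screen: compounds were pinned onto parental HEK293 cells (2,000 per well) after a minimum 5 h settling at 37 C, incubated 18 h at 37 C, and intracellular ATP measured by luciferase luminescence.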
# [21] = qHTS assay for cell viability of the p53RE-bla HCT-116 cell line (AID 743292); further: nearly all actives have a fitted effect of over 55% in size
# How it was run: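 ATP-based luminescent viability (CellTiter-Glo, 30 min RT) after 16 h compound treatment at 37 C of p53RE-bla HCT-116 cells, seeded at 4,000 cells/well and rested 5 h before dosing.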
# [22] = molecular target: Nuclear receptor subfamily 1 group I member 2 (Rattus norvegicus) (UniProt Q9R1A7); test: qHTS assay for small molecule activators of the rat pregnane X receptor (rPXR) signaling pathway (AID 651751; call rule not given here); settings: rPXR reporter cells, luciferase (One-Glo), 24 h
# [23] = qHTS assay for small molecule activators of the human pregnane X receptor (PXR) signaling pathway (AID 720659; call rule not given here)
# Chain of Vitamin D3 receptor (Homo sapiens) (P11473 whole entry, looked up): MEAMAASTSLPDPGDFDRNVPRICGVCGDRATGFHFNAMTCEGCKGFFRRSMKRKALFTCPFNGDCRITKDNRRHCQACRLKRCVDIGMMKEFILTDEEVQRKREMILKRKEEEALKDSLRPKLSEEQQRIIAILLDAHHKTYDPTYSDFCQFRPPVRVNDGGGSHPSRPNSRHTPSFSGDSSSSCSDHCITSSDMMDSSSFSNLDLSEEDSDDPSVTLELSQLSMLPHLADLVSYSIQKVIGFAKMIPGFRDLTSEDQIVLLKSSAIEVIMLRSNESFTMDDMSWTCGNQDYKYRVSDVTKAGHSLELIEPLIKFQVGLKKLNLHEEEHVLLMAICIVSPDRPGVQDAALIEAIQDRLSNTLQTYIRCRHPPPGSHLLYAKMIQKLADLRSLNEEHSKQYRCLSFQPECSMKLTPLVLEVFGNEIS
# Chain of Thyroid hormone receptor beta (Homo sapiens) (P10828 whole entry, looked up): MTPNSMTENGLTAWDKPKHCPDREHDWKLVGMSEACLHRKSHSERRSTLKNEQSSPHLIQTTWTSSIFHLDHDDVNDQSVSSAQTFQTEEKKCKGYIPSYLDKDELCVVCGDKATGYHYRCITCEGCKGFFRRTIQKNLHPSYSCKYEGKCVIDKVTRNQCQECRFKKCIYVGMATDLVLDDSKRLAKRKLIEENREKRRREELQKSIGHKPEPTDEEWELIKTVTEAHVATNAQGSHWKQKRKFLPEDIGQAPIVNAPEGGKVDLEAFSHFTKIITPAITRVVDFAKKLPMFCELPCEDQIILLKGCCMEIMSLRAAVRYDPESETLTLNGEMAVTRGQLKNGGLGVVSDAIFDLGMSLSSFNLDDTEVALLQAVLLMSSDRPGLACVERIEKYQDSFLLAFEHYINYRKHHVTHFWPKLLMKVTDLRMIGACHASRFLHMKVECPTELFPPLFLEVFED
# Chain of Peroxisome proliferator-activated receptor gamma (Homo sapiens) (P37231 whole entry, looked up): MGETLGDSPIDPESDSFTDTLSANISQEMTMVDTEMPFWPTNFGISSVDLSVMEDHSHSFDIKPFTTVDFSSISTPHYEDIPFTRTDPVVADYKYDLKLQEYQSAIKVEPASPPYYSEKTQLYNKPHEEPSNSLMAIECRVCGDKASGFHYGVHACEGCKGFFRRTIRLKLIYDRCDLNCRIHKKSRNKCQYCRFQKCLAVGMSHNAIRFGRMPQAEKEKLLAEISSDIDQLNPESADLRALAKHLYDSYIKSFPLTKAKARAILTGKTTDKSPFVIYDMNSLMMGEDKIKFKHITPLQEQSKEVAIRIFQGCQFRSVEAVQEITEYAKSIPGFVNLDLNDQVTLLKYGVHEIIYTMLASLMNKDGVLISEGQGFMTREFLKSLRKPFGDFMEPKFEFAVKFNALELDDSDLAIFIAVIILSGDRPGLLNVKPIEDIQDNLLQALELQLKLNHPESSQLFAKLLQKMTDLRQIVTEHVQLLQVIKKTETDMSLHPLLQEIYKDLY
# Chain of Nuclear receptor ROR-gamma (Homo sapiens) (P51449 whole entry, looked up): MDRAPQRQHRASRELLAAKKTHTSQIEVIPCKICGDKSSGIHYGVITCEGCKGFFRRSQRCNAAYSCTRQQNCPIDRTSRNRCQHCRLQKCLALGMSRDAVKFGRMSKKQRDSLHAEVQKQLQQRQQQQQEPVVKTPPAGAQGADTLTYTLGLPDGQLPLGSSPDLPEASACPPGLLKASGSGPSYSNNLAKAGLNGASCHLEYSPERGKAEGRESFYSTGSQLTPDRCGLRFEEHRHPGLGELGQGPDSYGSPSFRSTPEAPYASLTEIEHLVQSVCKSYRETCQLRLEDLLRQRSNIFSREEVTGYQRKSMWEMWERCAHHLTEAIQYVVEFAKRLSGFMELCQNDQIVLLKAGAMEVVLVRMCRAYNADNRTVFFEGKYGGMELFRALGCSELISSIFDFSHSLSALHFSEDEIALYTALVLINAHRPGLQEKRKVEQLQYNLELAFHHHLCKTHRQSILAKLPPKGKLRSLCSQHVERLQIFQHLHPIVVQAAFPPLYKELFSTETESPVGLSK
# Chain of Tumor necrosis factor (Homo sapiens) (P01375 whole entry, looked up): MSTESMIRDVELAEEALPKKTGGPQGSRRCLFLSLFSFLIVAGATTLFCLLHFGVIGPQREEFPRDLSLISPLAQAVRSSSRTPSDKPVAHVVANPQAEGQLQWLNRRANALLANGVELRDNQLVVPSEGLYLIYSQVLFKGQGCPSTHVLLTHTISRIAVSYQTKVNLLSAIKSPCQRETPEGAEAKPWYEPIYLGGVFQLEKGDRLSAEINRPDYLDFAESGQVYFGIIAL
# Chain of Nuclear receptor subfamily 1 group I member 2 (Rattus norvegicus) (Q9R1A7 whole entry, looked up): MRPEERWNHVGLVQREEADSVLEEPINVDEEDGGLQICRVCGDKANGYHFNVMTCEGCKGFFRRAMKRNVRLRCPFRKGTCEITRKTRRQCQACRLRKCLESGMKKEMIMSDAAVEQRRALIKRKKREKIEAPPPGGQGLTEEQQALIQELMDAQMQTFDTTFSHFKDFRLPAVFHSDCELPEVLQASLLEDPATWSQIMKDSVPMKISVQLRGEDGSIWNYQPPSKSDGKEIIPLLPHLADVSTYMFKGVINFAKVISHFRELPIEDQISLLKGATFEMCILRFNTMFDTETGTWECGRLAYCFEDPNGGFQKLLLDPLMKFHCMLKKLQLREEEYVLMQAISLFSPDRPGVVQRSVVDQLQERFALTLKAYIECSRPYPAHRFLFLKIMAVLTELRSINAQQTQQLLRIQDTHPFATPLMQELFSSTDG
# Chain of Retinoic acid receptor RXR-alpha (Homo sapiens) (P19793 whole entry, looked up): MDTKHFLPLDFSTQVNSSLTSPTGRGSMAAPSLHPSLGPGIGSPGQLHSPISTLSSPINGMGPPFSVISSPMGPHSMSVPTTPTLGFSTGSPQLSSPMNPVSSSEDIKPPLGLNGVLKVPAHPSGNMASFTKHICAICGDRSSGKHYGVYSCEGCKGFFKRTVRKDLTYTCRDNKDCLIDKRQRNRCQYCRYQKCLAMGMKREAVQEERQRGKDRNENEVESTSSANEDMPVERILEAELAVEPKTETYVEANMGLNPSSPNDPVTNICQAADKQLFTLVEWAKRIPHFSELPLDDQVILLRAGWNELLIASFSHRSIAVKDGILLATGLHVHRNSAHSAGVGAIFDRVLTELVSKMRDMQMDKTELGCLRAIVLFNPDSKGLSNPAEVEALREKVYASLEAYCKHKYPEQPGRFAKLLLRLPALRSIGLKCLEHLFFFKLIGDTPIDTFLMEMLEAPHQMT
# Chain of Peroxisome proliferator-activated receptor alpha (Homo sapiens) (Q07869 whole entry, looked up, the tested form may be a part): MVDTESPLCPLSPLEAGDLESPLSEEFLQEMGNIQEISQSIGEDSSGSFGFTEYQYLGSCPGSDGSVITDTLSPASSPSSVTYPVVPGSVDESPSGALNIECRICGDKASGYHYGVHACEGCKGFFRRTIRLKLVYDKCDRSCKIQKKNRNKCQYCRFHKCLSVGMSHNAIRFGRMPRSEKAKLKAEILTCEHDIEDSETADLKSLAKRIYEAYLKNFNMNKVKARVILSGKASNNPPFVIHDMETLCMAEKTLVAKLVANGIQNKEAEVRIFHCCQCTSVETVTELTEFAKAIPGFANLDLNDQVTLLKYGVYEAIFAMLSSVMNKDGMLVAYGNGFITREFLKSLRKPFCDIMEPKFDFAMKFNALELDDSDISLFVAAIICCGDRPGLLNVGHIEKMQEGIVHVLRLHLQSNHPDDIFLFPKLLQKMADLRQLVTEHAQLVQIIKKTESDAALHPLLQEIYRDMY
# Chain of Voltage-gated inwardly rectifying potassium channel KCNH2 (Homo sapiens) (Q12809 whole entry, looked up): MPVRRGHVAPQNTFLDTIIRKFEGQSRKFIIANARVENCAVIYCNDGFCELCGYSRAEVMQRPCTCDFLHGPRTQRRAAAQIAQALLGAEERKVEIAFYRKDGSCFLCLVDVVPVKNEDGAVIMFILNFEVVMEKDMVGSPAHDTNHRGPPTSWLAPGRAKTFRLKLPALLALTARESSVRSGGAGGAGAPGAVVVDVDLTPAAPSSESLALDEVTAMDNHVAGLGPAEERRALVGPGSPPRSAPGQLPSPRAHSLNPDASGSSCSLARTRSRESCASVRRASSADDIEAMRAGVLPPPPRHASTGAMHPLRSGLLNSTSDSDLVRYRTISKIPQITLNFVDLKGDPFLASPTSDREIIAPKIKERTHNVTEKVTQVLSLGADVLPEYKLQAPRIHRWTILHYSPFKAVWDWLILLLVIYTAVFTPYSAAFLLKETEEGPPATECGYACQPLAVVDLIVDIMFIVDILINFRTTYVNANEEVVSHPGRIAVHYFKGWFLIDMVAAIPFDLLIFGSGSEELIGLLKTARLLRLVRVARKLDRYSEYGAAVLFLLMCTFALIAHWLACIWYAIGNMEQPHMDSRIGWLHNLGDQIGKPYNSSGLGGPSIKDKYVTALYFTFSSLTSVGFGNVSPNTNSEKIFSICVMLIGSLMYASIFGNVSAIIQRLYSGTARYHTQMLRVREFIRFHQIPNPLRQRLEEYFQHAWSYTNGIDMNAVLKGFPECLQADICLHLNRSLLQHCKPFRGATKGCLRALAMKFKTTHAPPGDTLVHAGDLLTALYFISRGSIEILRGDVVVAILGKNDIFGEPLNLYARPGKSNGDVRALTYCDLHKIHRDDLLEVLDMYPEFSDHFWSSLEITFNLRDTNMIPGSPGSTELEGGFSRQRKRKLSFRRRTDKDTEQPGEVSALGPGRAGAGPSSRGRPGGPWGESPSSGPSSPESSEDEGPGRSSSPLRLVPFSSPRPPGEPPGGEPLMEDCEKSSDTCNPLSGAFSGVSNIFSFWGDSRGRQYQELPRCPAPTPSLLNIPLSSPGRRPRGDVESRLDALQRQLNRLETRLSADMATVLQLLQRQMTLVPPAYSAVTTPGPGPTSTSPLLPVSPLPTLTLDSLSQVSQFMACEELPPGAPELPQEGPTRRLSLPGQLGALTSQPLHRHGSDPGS
smiles,measurement,setting,value
Cc1cccc(O)c1C,outcome,[1],inactive
same,Potency,[2],inactive
same,Potency,[3],inactive
same,outcome,[4],inactive
same,max response,[5],-18.7%
same,outcome,[6],inactive
same,max response,[7],10.3%
same,max response,[8],20.3% (inactive)
same,activity change % (negative = inhibition),[9],4.76% (inactive)
same,Potency,[10],inactive
same,activation,[11],-2.61% (inactive)
same,Potency,[12],inactive
same,Potency,[13],inactive
same,outcome,[14],inactive
same,activation,[15],-0.837% (inactive)
same,max response,[16],-2.92% (inactive)
same,Potency,[17],inactive
same,Potency,[18],inactive
same,Potency,[19],inactive
same,max response,[20],-3.02% (inactive)
same,Potency,[21],inactive
same,max response,[22],-0.434% (inactive)
same,outcome,[23],inactive
